Assay outcomes as filed in PubChem BioAssay.
MOR-DOR inv ag – inverse agonists of MOR-DOR heterodimerization, primary screen, cell-based, luminescence; cell-based MOR-DOR heterodimer luminescence, inverse agonism; inhibition, % at 9.3 µM; hit rate 0.21% among 340,000; in the data active = inhibition above about 22%, passing the limit was not always enough;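 note: 0% = cells with DMSO and 100% = wells without cells with DMSO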
m5-HT2A agonist – mouse Htr2a agonists via beta-arrestin recruitment, primary screen, cell-based, luminescence; 5-hydroxytryptamine receptor 2A (Mus musculus), P35363; CHO-K1 mHTR2A beta-arrestin complementation; percent of 30 µM serotonin response; activation, % at 7.6 µM; hit rate 0.66% among 360,000; AID 624169, 2012;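 active = activation above a run cutoff, the mean activation of all tested compounds plus 3 SD, cut at about 14% in these data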;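 note: 0% = plate median of compound wells and 100% = 30 µM serotonin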
Target sequence (P35363 whole entry, looked up): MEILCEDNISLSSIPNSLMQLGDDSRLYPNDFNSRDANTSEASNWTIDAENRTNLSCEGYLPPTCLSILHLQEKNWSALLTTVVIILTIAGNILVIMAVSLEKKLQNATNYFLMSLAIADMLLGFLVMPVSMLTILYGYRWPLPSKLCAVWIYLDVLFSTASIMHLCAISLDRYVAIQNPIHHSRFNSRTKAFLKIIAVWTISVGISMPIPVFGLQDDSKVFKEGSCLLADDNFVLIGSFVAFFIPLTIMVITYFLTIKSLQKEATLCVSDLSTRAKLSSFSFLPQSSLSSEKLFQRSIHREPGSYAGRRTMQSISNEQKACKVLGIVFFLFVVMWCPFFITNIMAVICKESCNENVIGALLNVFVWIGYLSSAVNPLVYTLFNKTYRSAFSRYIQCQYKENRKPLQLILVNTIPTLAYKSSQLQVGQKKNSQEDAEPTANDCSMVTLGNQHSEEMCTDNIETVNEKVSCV
HTR5A ag ctr – HTR5A agonists in luminescence cell assay, primary screen, counter-screen for OPRM1-OPRD1 heterodimer agonist project, full-deck HTS | 5-hydroxytryptamine receptor 5A (Homo sapiens), P47898 | cell-based | activation, % at 9.3 µM | hit rate 0.61% among 340,000 | AID 504692, 2011; in the data active = activation mostly above about 9.5%, no sharp cut-off; inactive = mostly below about 7.6%;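 note: 0% = cells with vehicle only and 100% = reference agonist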
HTR5A inv ctr – HTR5A inverse agonists in luminescence cell assay, primary screen, counter-screen for OPRM1-OPRD1 heterodimer inverse agonist project, full-deck HTS. hit rate 0.083% among 340,000. inhibition, % at 9.3 µM. HTR5A cell line, inverse agonism. 5-hydroxytryptamine receptor 5A (Homo sapiens), P47898; in the data active = inhibition mostly above about 23%, no sharp cut-off; inactive = mostly below about 18%;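 note: 0% = cells with DMSO and 100% = no-cell wells with DMSO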
OPRM1-OPRD1 ag – agonists of OPRM1-OPRD1 heterodimerization, primary screen, cell-based, luminescence. Mu-type opioid receptor (Homo sapiens) + Delta-type opioid receptor (Homo sapiens), …. cells. activation, % at 9.3 µM. hit rate 0.3% among 340,000. AID 504326, 2011; in the data active = activation above about 18%;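 note: 0% = vehicle-treated cells and 100% = reference agonist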
Active calls of the source: *; . = no result shown. Only some compounds are listed: those with a hit (about 1.6% of all), similar ones and a draw of the others.

SMILES | MOR-DOR inv ag | m5-HT2A agonist | HTR5A ag ctr | HTR5A inv ctr | OPRM1-OPRD1 ag
CC1(C(=O)NS(=O)(=O)c2ccc(Br)cc2)CCN1C(=O)C1CCCCC1 (stereo not drawn) | . | -1.5 | . | . | .
Cc1cccc(NC(=S)N/N=C/c2ccc(Cl)c([N+](=O)[O-])c2)c1 | -43.8 | -1.0 | 9.3* | -22.1 | 7.9
O=C(CN1CCCC1)Nc1c(C(=O)C2CC2)oc2ccccc12 | -9.9 | 1.3 | -4.1 | -20.8 | 2.0
COc1ccc(-n2c3c(cc(C(=O)N4CCN(CCO)CC4)c2=O)C(=O)CC(C)(C)C3)cc1 | -4.7 | 8.3 | -7.4 | 17.2 | 0.8
COCCN1C(=O)CN(S(C)(=O)=O)CC1(C)C(=O)Nc1ccc2c(c1)OCCO2 (stereo not drawn) | . | -1.7 | . | . | .
Cc1ccc(N(CC(=O)N/N=C/c2cc(C)n(-c3ccccc3)c2C)S(C)(=O)=O)c(C)c1 | 14.8 | -5.8 | 13.1* | -15.7 | -3.5
C[C@H](NS(=O)(=O)OCC(Cl)(Cl)Cl)C1CC1c1ccccc1 (stereo partly drawn) | -41.9 | 13.9 | 2.4 | -8.7 | 7.5
COc1cc2ncnc(NCc3cccc(F)c3F)c2cc1OC | -9.3 | -10.9 | 9.2* | -32.7 | 2.0
CN[C@@H]1[C@H](O)[C@H](NC)[C@H]2O[C@@]3(O)C(=O)C[C@@H](C)O[C@H]3O[C@@H]2[C@H]1O | 7.4 | 15.5* | 0.6 | -2.3 | -1.5
CCOC(=O)c1cc(C(C)=O)n2ccccc12 | 5.9 | 3.3 | 0.6 | 14.4 | -1.1
CSc1ncccc1C(=O)N1CCC(C)(C(=O)O)C1 (stereo not drawn) | . | 3.8 | . | . | .
N#Cc1ccc(CN2CCN(C(=O)CCNS(=O)(=O)c3ccc(F)c(Cl)c3)CC2)cc1 | 8.7 | 48.8* | 0.2 | -0.5 | -2.1
C/C(=N/NS(=O)(=O)c1ccc(C)cc1)c1c[nH]c2ccccc12 | -4.7 | 1.9 | 11.1* | -29.1 | 1.4
CC1CC(=O)c2cc(-c3ccccc3)oc2C1 (stereo not drawn) | . | 2.2 | . | . | .
Cc1ccc(S(=O)Cc2ccc(C(=O)N3CCN(C(=O)c4ccco4)CC3)o2)cc1 (stereo not drawn) | 10.0 | -3.3 | -3.5 | 22.4 | -2.0
O=C(NCCc1ccc(F)cc1)C(=O)Nc1cc2c3c(c1)CC(=O)N3CCC2 | 6.8 | 1.8 | -4.9 | 12.3 | -1.2
O=S(=O)(NC1CC(NS(=O)(=O)OCC(Cl)(Cl)Cl)C2CCCCC12)OCC(Cl)(Cl)Cl (stereo not drawn) | -33.0 | 15.4* | 7.8 | -14.0 | 6.1
C=C[C@H](CC(C)C)N(Cc1ccccc1)S(=O)(=O)N(Cc1ccccc1)[C@@H](C=C)CC(C)C | 42.1* | -0.5 | 0.4 | 31.5* | -7.5
O=C(CSc1nc(-c2ccccc2)cs1)Nc1nccs1 | -70.0 | -1.9 | 10.8* | -27.4 | 12.9
N#Cc1c(C(F)(F)F)cc(-c2cccs2)nc1SCc1ccc(Cl)nc1 | 3.3 | 0.1 | -0.6 | 20.1 | -0.6
COC(=O)[C@@]12C[C@@H](CC(=O)N3CCCC3)C(=O)N(Cc3cccc4ccccc34)C1=CCC(C)(C)C2 | . | -1.0 | . | . | .
CC(C)N1CC(C(=O)Nc2ccccc2)CC1=O (stereo not drawn) | 9.6 | 4.6 | 1.6 | -30.6 | -1.7
CCn1c(Cc2cccs2)nnc1SCC(=O)Nc1ccc(OC)c(OC)c1 | 6.7 | 1.9 | 9.7* | -39.8 | -1.2
COc1ccc(N(CC(=O)NCCSc2ccccn2)S(=O)(=O)c2ccc(C)cc2)cc1OC | 14.0 | -6.9 | 13.9* | -9.1 | -2.7
O=C(c1ccccc1Cl)N1CCC(N2CCC(C(=O)N3CCCC3)CC2)CC1 | 3.4 | -2.3 | 12.6* | -13.8 | -0.7
SMILES | MOR-DOR inv ag | m5-HT2A agonist | HTR5A ag ctr | HTR5A inv ctr | OPRM1-OPRD1 ag
CC1(C(=O)NS(=O)(=O)c2cccs2)CCN1C(=O)CCc1ccc(Cl)cc1Cl (stereo not drawn) | . | 4.7 | . | . | .
COC(=O)c1ccc(NC(=S)N2CCN(C)CC2)cc1 | 7.4 | 2.7 | 13.0* | -35.8 | -1.6
COC(=O)C1=C(C)N(Cc2ccccc2)C(=NCc2cccc(Cl)c2)N[C@H]1c1cccc(F)c1 | -153.6 | -5.3 | 3.0 | -7.6 | 28.1*
Cc1cc(OC(=O)c2cccc(Cl)c2)c([N+](=O)[O-])c(=O)[nH]1 | 7.3 | -4.2 | 4.7 | 4.5 | -1.4
COC(=O)C1CCN(C2CN(Cc3ccc(F)cc3)S(=O)(=O)C2)CC1 (stereo not drawn) | . | 0.4 | . | . | .
Cc1cccc(Cl)c1NC(=S)NN | 8.2 | 3.1 | 13.2* | 9.0 | -1.6
NC(=O)c1cc([N+](=O)[O-])ccc1NCc1cccnc1 | -3.8 | 2.1 | 1.6 | -4.1 | 0.7
N#Cc1c(C(F)(F)F)cc(-c2cccs2)nc1SCc1cccnc1 | -11.7 | 17.3* | -2.1 | -1.4 | 2.0
Cc1cc(C)nc(Nc2nc(C(N)CCc3ccccc3)cs2)n1 (stereo not drawn) | . | -4.5 | . | . | .
O=C(COc1ccccc1)NS(=O)(=O)c1ccc(Cl)cc1 | 8.9 | 8.2 | 11.9* | -10.1 | -1.7
CC(=O)Oc1ccc(C(c2ccc(OC(C)=O)cc2)c2ccccn2)cc1 | -313.0 | 0.2 | 33.7* | -120.3 | 57.9*
O=C(Nc1ccc(N2CCOCC2)cc1)NC1CCCCC1 | 5.2 | 15.5* | 1.9 | 12.3 | -0.9
CC1(C)CC(N=c2cc(-c3ccccc3)oc3ccc(Cl)cc23)CC(C)(C)N1 | -57.9 | -7.5 | 13.5* | -40.7 | 11.3
CCCS(=O)(=O)NC(=O)C1(C)CCN(C(=O)Cc2ccc(F)cc2)C1 (stereo not drawn) | . | -0.2 | . | . | .
CC(NCC(O)COc1ccccc1)C1COc2ccccc2O1 (stereo not drawn) | -21.7 | -2.8 | 11.6* | -43.1 | 4.5
COc1cc(/C=C/C(=O)N2CCN(C(=O)/C=C/c3cc(OC)c(OC)c(OC)c3)CC2)cc(OC)c1OC | 8.4 | -1.8 | 3.2 | 1.4 | -1.2
COC(=O)c1ccc(/C=N\NC(=O)c2c(C)nc3ccc(Cl)cn23)cc1 | 11.1 | 1.4 | 1.3 | -4.7 | -2.3
O=Nc1c(O)n(Cc2ccccc2)c2ccccc12 | -3.2 | 0.8 | -2.0 | 5.6 | 0.6
O=C(NCc1ccccc1)c1cc(C2COCCN2C(=O)c2ccc3c(c2)CCO3)on1 (stereo not drawn) | . | 6.5 | . | . | .
CCCCCCNC(=O)O[C@H]1Cn2c(=O)ccc(=O)n2[C@@H]2CN(S(=O)(=O)c3ccc(C)cc3)C[C@]12O | . | 3.1 | . | . | .
COc1cc(C(=O)C(=O)c2ccc(O)c(OC)c2)ccc1O | 10.4 | 7.2 | 0.2 | -0.7 | -2.3
N/C(=N\OC(=O)c1ccc2ccccc2c1)c1ccccc1Cl | -89.4 | 2.9 | 29.2* | -74.9 | 22.0*
CCOC(=O)c1nnn(-c2nonc2N)c1COc1ccccc1 | -18.8 | 3.5 | 11.0* | -11.0 | 3.3
N#Cc1ccccc1OCC(=O)Nc1c(C(=O)C2CC2)oc2ccccc12 | -13.7 | -4.2 | 14.2* | -41.3 | 2.4
Cc1nc(C(F)(F)F)ccc1C(=O)N1CCC1(C)C(=O)NCc1cccs1 (stereo not drawn) | . | -3.8 | . | . | .
COc1ccc(N(CC(=O)NCCSc2ccccn2)S(=O)(=O)c2ccccc2)cc1OC | -1.3 | 3.0 | 4.1 | -15.3 | 0.2
